# Measurements reported in article PMC4336329 (PLoS ONE, 2015).
# About 14,000 (4.5%) of roughly 310,000 compounds showed an effect of 50% or more. The effect is printed as a negative number. The sample holds strong results, similar compounds and a random draw of the others, so the mix is not that of the screen.
# Target: human ether-à-go-go-related gene (hERG) potassium channel (human, UniProt Q12809)
# Assay: primary screen, population patch clamp on CHO cells stably expressing hERG; higher = less effect of the substance
# 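Note: peak tail current of the secondary pulse compared with the same well before compound.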
# Sequence of human ether-à-go-go-related gene (hERG) potassium channel (Q12809 whole entry, looked up): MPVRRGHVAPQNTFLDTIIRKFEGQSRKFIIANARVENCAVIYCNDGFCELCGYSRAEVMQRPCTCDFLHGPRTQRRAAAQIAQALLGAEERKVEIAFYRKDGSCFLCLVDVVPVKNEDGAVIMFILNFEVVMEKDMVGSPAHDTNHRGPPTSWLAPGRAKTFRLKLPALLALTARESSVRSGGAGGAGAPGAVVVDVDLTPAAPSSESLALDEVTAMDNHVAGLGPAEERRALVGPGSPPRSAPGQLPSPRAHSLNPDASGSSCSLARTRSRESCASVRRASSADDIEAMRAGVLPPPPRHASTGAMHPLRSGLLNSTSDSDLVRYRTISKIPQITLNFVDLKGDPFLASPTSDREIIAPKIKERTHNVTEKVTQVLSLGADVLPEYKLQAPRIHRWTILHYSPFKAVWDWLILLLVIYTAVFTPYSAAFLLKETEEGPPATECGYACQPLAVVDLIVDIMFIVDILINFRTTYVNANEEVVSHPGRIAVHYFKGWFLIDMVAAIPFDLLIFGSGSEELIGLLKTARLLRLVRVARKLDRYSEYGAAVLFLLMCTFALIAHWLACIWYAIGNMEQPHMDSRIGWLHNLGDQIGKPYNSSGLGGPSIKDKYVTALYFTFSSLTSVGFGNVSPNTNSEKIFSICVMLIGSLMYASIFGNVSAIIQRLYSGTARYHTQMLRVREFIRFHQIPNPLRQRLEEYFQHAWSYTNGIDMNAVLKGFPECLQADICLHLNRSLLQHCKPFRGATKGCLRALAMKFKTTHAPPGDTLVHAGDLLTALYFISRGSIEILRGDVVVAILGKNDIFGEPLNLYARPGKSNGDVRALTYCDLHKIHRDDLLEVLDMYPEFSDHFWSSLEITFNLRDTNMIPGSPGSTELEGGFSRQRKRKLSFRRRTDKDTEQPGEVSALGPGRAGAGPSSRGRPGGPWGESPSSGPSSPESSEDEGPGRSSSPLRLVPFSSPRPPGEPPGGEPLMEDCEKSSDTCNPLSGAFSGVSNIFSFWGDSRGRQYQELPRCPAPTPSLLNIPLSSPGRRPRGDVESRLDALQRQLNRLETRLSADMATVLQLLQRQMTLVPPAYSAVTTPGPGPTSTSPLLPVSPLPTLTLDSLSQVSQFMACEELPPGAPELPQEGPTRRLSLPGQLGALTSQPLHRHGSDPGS
row,Structure (SMILES),"hERG current change (%, negative = inhibition) at 10uM"
1,COc1ccccc1N(CC(=O)N1CCN(c2ccccc2)CC1)S(=O)(=O)c1ccc(C)cc1,17.5%
2,CCN1/C(=C/c2ccc3cc(C)ccc3[n+]2CC)Sc2ccccc21.[I-],-90.6%
3,CCN1C(=NCCc2ccccn2)N[C@@H](c2cccc(F)c2)C(C(=O)OC)=C1C,-56.7%
4,CCOC(=O)N1CCC(N2Cc3cccc(C(=O)N4CC(C)CC(C)C4)c3C2=O)CC1 (centres unmarked),6.31%
5,O=C(CN(C(=O)c1csnn1)c1cccc2c1CCCC2)NCc1ccc(F)cc1,-57.7%
6,O=C(c1ccco1)N1CCN(C(c2ccc(F)cc2)c2nnnn2CC2CCCO2)CC1 (centres unmarked),-13.7%
7,Cc1cccc(N(C(=O)c2csnn2)C(C(=O)NCc2ccccc2)c2cccs2)c1 (centres unmarked),-9.49%
8,Cn1c(Nc2ccc(F)cc2)nc2ccccc21,-51.7%
9,CCOC(=O)c1c(NCc2ccc3c(c2)OCO3)c2ccccc2[nH]c1=O,-10.8%
10,CN1CCN(c2ccc(C(=O)NC3CCCCC3)cc2[N+](=O)[O-])CC1,-9.83%
11,O=C(Nc1cccc(S(=O)(=O)N2CCOCC2)c1)c1ccc(N2CCCC2=O)cc1,8.25%
12,COc1ccc(OCC(O)CN2CCCC2)cc1 (centres unmarked),15.2%
13,CC1(C)CC(=O)c2cc(OCC(=O)NCCN3CCCc4ccccc43)ccc2O1,-47.5%
14,Cn1c(=O)n(C)c2cc(S(=O)(=O)Nc3ccc(F)cc3)ccc21,20.9%
15,Cc1cc(C)c(C#N)c(N2CCCC2)n1,5.67%
16,O=C(Nc1ccc(N2CCN(C(=O)c3ccco3)CC2)c(Cl)c1)c1cc2ccccc2o1,-67.9%
17,CN(Cc1ccccc1)C(=O)C1CCCN(Cc2cccc(Cl)c2)C1.O=C(O)C(=O)O (centres unmarked),-23.5%
18,O=C(COc1ccc(/C=N/NC(=O)c2ccccc2O)cc1)Nc1ccc([N+](=O)[O-])cc1,13.7%
19,COC(=O)c1ccc(/C=C/c2c(-c3ccc(OC)cc3)oc3ccc(N4CCOCC4)cc23)cc1,25.7%
20,COc1ccccc1N1C(=O)CC(N2CCN(c3ccc(Cl)cc3)CC2)C1=O (centres unmarked),1.61%
21,O=C(CC(c1ccccc1)c1cc(Cl)ccc1O)N1CCOCC1 (centres unmarked),-15.1%
22,Cc1nc(SCC(=O)N2CCCCC2)c2c(C)c(C)sc2n1,-11.7%
23,COc1ccc(Oc2ccc(C(F)(F)F)cc2NC(=O)c2ccc(OC)cc2)cc1,12.5%
24,Cc1ccc2cc(C(c3nnnn3C3CCCC3)N(Cc3ccccc3)Cc3ccco3)c(=O)[nH]c2c1 (centres unmarked),10.7%
25,O=C(O)/C=C/c1cnc2ccccc2n1,16.6%
26,Cc1cc(C)cc(C(=O)NCC(=O)OCC(=O)c2c(N)n(C)c(=O)n(C)c2=O)c1,17.4%
